Results on 45 compounds are retold here after article PMC4336329 (PLoS ONE, 2015).

Structures are written as SMILES. Hit rate of the full screen: of about 310,000 compounds, about 14,000 (4.5%) showed an effect of 50% or more. The effect is printed as a negative number. Shown is part of a subset that was picked to be rich in strong results.
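Further: peak tail current of the secondary pulse compared with the same well before compound.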

The target in the assay is human ether-à-go-go-related gene (hERG) potassium channel (human, UniProt Q12809). Description: primary screen, population patch clamp on CHO cells stably expressing hERG; higher = less effect of the substance.
Sequence of human ether-à-go-go-related gene (hERG) potassium channel (Q12809 whole entry, looked up): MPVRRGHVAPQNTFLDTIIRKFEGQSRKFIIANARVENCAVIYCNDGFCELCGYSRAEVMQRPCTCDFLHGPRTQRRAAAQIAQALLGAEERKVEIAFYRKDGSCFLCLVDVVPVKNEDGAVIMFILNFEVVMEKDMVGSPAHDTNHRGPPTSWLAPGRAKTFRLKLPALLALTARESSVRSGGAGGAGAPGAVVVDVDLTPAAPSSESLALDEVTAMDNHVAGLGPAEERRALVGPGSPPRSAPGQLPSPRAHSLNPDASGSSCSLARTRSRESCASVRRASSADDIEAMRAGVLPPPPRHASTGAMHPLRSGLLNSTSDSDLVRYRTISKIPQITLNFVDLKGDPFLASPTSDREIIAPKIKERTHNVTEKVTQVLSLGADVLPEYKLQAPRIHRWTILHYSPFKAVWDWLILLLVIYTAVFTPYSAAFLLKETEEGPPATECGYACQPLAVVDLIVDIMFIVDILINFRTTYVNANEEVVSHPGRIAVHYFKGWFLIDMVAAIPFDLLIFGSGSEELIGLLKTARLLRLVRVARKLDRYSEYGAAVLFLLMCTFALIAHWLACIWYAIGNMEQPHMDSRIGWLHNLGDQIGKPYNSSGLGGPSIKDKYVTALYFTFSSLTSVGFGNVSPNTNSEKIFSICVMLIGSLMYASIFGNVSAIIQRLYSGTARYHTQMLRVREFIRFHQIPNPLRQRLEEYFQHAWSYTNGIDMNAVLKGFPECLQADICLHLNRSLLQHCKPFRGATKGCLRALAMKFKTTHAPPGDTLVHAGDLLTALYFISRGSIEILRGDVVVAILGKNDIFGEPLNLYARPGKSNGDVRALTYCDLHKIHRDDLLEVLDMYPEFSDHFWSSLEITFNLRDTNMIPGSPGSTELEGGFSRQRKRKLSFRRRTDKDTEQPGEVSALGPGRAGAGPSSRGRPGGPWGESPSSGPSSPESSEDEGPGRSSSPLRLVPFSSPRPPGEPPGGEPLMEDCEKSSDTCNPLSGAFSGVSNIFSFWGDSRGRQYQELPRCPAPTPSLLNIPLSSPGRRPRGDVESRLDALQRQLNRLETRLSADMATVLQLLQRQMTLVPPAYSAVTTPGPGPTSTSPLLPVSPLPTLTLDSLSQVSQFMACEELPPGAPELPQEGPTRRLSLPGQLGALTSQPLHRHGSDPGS
Regarding `Nc1c2c(nc3cccc(Cl)c13)N(c1ccccc1)CC2`, the “hERG current change (%, negative = inhibition) at 10uM” value is recorded as 31.7%. With `CN(C1CCCC1)C1CCN(C(=O)CNC(=O)/C=C/c2ccc(F)cc2)CC1`, the “hERG current change (%, negative = inhibition) at 10uM” value is recorded as -62.6%. For `O=C(O)c1ccc(S(=O)(=O)N2CCC(n3nnc4cc(C(F)(F)F)ccc43)CC2)cc1` the value was -37.7%; for `Cc1ccccc1-n1ncc2c1CC(C)(C)CC2NC(=O)CCC1=NNC(=O)CC1` (stereo not drawn), -75.9%; for `O=c1[nH]c(=S)n(C2CC2)c(O)c1C=Nc1cccc(C(F)(F)F)c1`, 12.8%.

Regarding `COc1ccc(-c2cn3c(C)c(C(=O)N4CCN(c5ccc(F)cc5)CC4)sc3n2)cc1`, the “hERG current change (%, negative = inhibition) at 10uM” value was 1.07%. Turning to `O=C(Cn1nc(-c2ccccc2F)ccc1=O)NCc1ccc2c(c1)OCO2`, the “hERG current change (%, negative = inhibition) at 10uM” value is reported as -36.9%. For `Cc1ccc(-n2[nH]c(C)c(C=NCc3ccncc3)c2=O)cc1` the value was -54.5%; for `Cc1noc(/C=C/c2ccccc2F)c1S(=O)(=O)N1CCC(C(=O)N2CCN(C)CC2)CC1`, -19.5%. For `O=C(/C=C/c1ccccc1)N1CCN(c2ccccn2)CC1` the value was -42.8%. To `O=C(CN1CCCCCC1)NC(c1ccccc1)c1ccccc1.O=C(O)C(=O)O` belongs -57.7%; to `Cc1cc(C)n2nc(CCc3ccccc3)nc2n1`, -12.8%; to `O=C(O)c1cc2ccc3ccccc3c2[nH]1`, 1.56%. Consider `COc1ccc(CC(=O)N/N=C/c2ccc(C)s2)cc1`, for which the “hERG current change (%, negative = inhibition) at 10uM” value turned out to be 11%.

`Cl.c1ccc2c(N3CCNCC3)cccc2c1`: the “hERG current change (%, negative = inhibition) at 10uM” value is listed as 10.9%.

On to `CCc1cc2cc(C(=O)Nc3ccc(F)cc3)sc2s1`, for which the “hERG current change (%, negative = inhibition) at 10uM” value is recorded as 3.32%. As for `Cn1c(-c2ccc(F)cc2)cnc1SCC(=O)N1CCCc2ccccc21`, the “hERG current change (%, negative = inhibition) at 10uM” value is recorded as -24.8%. To `Cc1ccc2oc(C(=O)N(Cc3ccc(N(C)C)cc3)CC3CCCO3)c(C)c2c1` (stereo not drawn) belongs -14.8%. For `Cc1csc(C(C#N)C(=O)c2cc3ccccc3o2)n1` (stereo not drawn) the value was -7.89%. To `O=Cc1cccc(Oc2ccc([N+](=O)[O-])cc2[N+](=O)[O-])c1` belongs -55%; to `CCCCCCCCn1sccc1=O`, -33.8%.

In the case of `O=C(CN1CCN(Cc2ccc(Cl)cc2)C1=O)NCCCN1CCOCC1`, the “hERG current change (%, negative = inhibition) at 10uM” value amounted to -2.85%. As to `COc1ccc(-c2[nH]ncc2CN2CCCN(C(=O)c3ccco3)CC2)cc1F`, the “hERG current change (%, negative = inhibition) at 10uM” value is -55.2%. For `CC1CN(CCOc2ccc(Cl)cc2Cl)CC(C)O1.O=C(O)C(=O)O` (stereo not drawn) the value was -24.6%. In the case of `Cc1ccc(CCNC(=O)CNS(=O)(=O)c2ccc3nc(C)sc3c2)cc1`, the “hERG current change (%, negative = inhibition) at 10uM” value worked out at 2.53%. To `CCN=c1sc2ccccc2n1CC(O)COc1ccccc1` (stereo not drawn) belongs -44%. To `CCOC(=O)C1CCCN(Cc2ccc(OCc3ccccc3)cc2)C1.O=C(O)C(=O)O` (stereo not drawn) belongs -40.6%. For `O=C(CCc1cn2ccccc2n1)NC1CCCc2c1cnn2-c1ccccc1F` (stereo not drawn) the value was 0.178%; for `O=C(CSc1nc2c(c(=O)n1-c1ccc(Cl)cc1)SCC2)NCC1CCCO1` (stereo not drawn), -34.5%; for `CC(=O)c1cccc(S(=O)(=O)N2CCC(c3nc4ccccc4[nH]3)CC2)c1`, -56.6%.

As for `O=C(CN1C(=O)C2CC=CCC2C1=O)Nc1cc(C(F)(F)F)ccc1N1CCCC1` (stereo not drawn), the “hERG current change (%, negative = inhibition) at 10uM” value is recorded as -24.6%. For `CCCCn1c(N)c(N(CCC(C)C)C(=O)c2cccc(-n3cnnn3)c2)c(=O)[nH]c1=O` the value was -7.92%; for `CCOC(=O)c1sc2nc(SCC#N)n(CCCN3CCCC3=O)c(=O)c2c1C`, -62.9%; for `CN1CCN(c2ccccc2NC(=O)COc2ccc(C3CCCCC3)cc2)CC1`, 16.8%. To `O=C(CC1NC(=O)NC1=O)Nc1ccccc1` (stereo not drawn) belongs -0.537%; to `O=C(COCc1cc(-c2ccc3c(c2)OCO3)on1)Nc1cccnc1`, 10%; to `COc1ccc(-n2c(N)c(C(=O)NCc3ccco3)c3nc4ccccc4nc32)cc1OC`, 16.7%. To `Cc1cc(C)n2c3c(c(C#N)c2n1)CC(C)(C)OC3` belongs 2.81%; to `CN1CCN(C(=S)C(=O)NCc2ccccc2)CC1`, -2.07%.

Regarding `Cc1cc2nc(-c3ccc(=O)[nH]c3)n(Cc3ccccc3)c2cc1C`, the “hERG current change (%, negative = inhibition) at 10uM” value was -35.2%. On to `COc1ccc(CCNC(=O)c2ccc(CN3CCC(Cc4ccccc4)CC3)cc2)cc1OC`, for which the “hERG current change (%, negative = inhibition) at 10uM” value is listed as -67.9%. For `CC1=C(C(=O)OCC(Br)(Br)Br)C(c2cccc([N+](=O)[O-])c2)NC(=O)N1CCCC(=O)O` (stereo not drawn) the value was -3.03%; for `O=C(Nc1cccc(O)c1)c1cc(-c2ccc3c(c2)OCO3)on1`, 11.3%.

For `COc1ccc(Cl)cc1C(=O)N1CCN=C1SC`, the “hERG current change (%, negative = inhibition) at 10uM” value is recorded as 21.3%.

On to `CCN(CC)CCNc1ncnc2c1sc1nc(N3CCOCC3)c3c(c12)CC(C)(C)SC3`, for which the “hERG current change (%, negative = inhibition) at 10uM” value is on record as -71.1%.
